# High-throughput results from PubChem.
# In the library only some 2% were active in any assay of this set; here they are far more common.
# CR mimetic SO = lowers age-related superoxide in aged yeast cells. S. cerevisiae aged cells, superoxide DHE fluorescence; hits give low values. superoxide response (% of plate mean), % at 10 µM. actives 0.18% (n = 330,000). AID 2690;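 active = superoxide response under a set limit, about three screen SD below normal, cut at about 65% in these data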;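 also: yeast aged for seven days with compound at 30 °C before DHE staining; 100% = average MFI of all compound-treated wells on the plate with controls excluded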
# SKKanGAS inh = blocks kanamycin growth of S. pyogenes SKKanGAS strain | BacTiter-Glo, 6 h | inhibition, % at 7.5 µM | actives 1.3% (n = 300,000) | AID 1662;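 active = mean replicate score, as percent of positive control median, at least 50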;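 also: strain carries kanamycin resistance gene driven by streptokinase promoter and grows in 40 µg/ml kanamycin; loss of luminescence reflects streptokinase promoter inhibition or plain growth inhibition; 0% = median of DMSO wells and 100% = positive control at its reference dose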
# PolyA inh = yeast polyadenylation inhibition. S. cerevisiae SKY197-pL101 polyadenylation reporter, beta-gal luminescence; efflux-impaired pdr1/pdr3 knockout yeast; score 100 = 6 SD above DMSO. activity score, % at 12 µM. actives 0.02% (n = 300,000). AID 1875;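 active = lowest replicate activity score at least 50, where 100 means six control SD above control mean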;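 also: yeast exposed to compound for 9 h at 30 °C; higher score means more reporter readthrough which indicates perturbed polyadenylation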
# Platelet DG rel = platelet dense granule release activity | actives 0.22% (n = 300,000) | human platelet-rich plasma, SFLLRN dense granule ATP release, luminescence | AID 1663 | inhibition, %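 (compounds screened at 7.5 µM in platelet-rich plasma)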;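 active = mean replicate score, as percent of positive control, at or above 50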
# Calb FLC = C. albicans growth modulation with fluconazole. C. albicans CaCi-2 (fluconazole-resistant clinical isolate) + fluconazole, Alamar Blue growth, 48 h. growth inhibition, % (concentration not given with the values). actives 0.57% (n = 300,000). AID 1979;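 active = growth inhibition above about 58% in most replicates, limit read from the data, passing the limit was not always enough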;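 also: all wells also contain fluconazole at 8 µg/ml as a sub-toxic cotreatment; 0% = median of DMSO wells and 100% = median of geldanamycin control wells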
# The depositor's hits bear a star; . = no result shown.
SMILES,CR mimetic SO,SKKanGAS inh,PolyA inh,Platelet DG rel,Calb FLC
Cc1ccccc1NS(=O)(=O)c1cc(OCC(N)=O)c(C)cc1Cl,88.0,-9.0,5.2,-1.7,118.2*
CN(C)c1ccnc2c[cH-]cc12.[Fe].c1ccc(-[c-]2[c-](-c3ccccc3)[c-](-c3ccccc3)[c-](-c3ccccc3)[c-]2-c2ccccc2)cc1 (stereo unspecified),78.9,86.0*,-12.9,-1.4,11.2
O=C(Nc1ccc(N2CCCCC2)cc1)c1ccccn1,88.9,5.9,-3.0,74.5*,7.6
COc1ccc(C(=O)O/N=C(\N)c2ccccc2)cc1,102.8,-2.7,-13.4,66.8*,-20.5
COc1ccc(C(=O)COC(=O)Cn2[nH]c(=O)c3ccccc3c2=O)c(OC)c1,93.8,2.6,-13.5,2.6,1.9
CCCSc1cc(N)cc([N+](=O)[O-])c1,135.4,-4.7,-8.2,5.8,97.2*
CC(C)(C)OC(=O)NCCCC[C@H](NC(=O)c1[nH]cnc1C(=O)Nc1ccc(Cl)cc1)C(=O)OC(C)(C)C,97.5,56.6*,-6.9,-0.6,13.1
CC(C)c1nc2sc(C(=O)O)c(N)c2c2c1CCCC2,110.7,5.3,2.0,0.1,8.5
Cc1ccc(S(=O)(=O)NC(C(=O)Oc2ccc3c(C(F)(F)F)cc(=O)oc3c2)c2ccccc2)cc1 (stereo unspecified),109.9,3.1,13.7,33.2,-2.7
Cc1cccc(NC(=O)CC2SC(=O)N(c3ccccc3)C2=O)c1 (stereo unspecified),112.9,10.6,-3.8,67.3*,5.1
COc1ccc(/C=C2\Sc3ccc(C(=O)NCc4cccnc4)cc3N(C)C2=O)cc1OC,104.8,65.6*,10.5,-0.5,7.3
CC(C)(C)c1cc(NCc2ccccn2)n2ncc(-c3ccccc3)c2n1,440.5,108.0*,-81.9,.,8.4
c1ccc(-c2c3ccccc3nc3[nH]c4ccccc4c23)cc1,108.1,96.1*,-14.6,-2.9,10.7
CCNC(=S)NNC(=O)C(c1ccccc1)c1ccccc1,102.7,-9.6,1.4,5.0,0.5
Nn1c(COc2ccccc2F)nnc1SCC(=O)NC1CC1,98.9,-5.1,-10.3,6.2,0.1
CCCn1c(CC)nc([N+](=O)[O-])c1Sc1ccc(F)cc1,98.8,-3.3,17.4,-0.9,112.6*
Cc1nonc1C(=O)N/N=C/c1ccc(O)cc1O,92.3,29.4,17.6,95.8*,-3.2
O=C(NC(Cc1ccccc1)C(=O)NCc1ccccn1)c1ccco1 (stereo unspecified),108.5,-4.0,6.7,-1.2,103.1*
c1ccc(/N=C2\N=C(Nc3ccccn3)c3ccccc32)nc1,99.2,60.4*,9.5,6.0,1.1
CN(C)c1ccc(N=Nc2nc3ccccc3n2C)cc1,86.8,13.0,4.7,181.8*,72.5
O=C(N/N=C/c1ccccn1)c1cc(-c2ccc(Br)cc2)nc2ccccc12,92.4,106.6*,-6.1,7.3,-6.9
CCN(CC)CC(=O)Nc1scc2c1c(=O)oc1ccccc12,94.3,-3.5,-13.5,-15.8,-0.7
COc1cc([N+](=O)[O-])cc(/C=N\NC(=O)C2COc3ccccc3O2)c1O (stereo unspecified),100.8,104.0*,-5.5,-16.3,7.0
N#CCC(=O)Nc1ccc(C(=O)OC(C(=O)Nc2cc(C(F)(F)F)ccc2Cl)c2ccccc2)cc1 (stereo unspecified),101.7,61.4*,-21.3,11.3,.
CSc1ccc(C2c3[nH]c4ccccc4c3CCN2C(=O)c2ccnn2C)cc1 (stereo unspecified),83.9,2.4,-4.2,1.1,92.3*
SMILES,CR mimetic SO,SKKanGAS inh,PolyA inh,Platelet DG rel,Calb FLC
CC(C)n1c(=S)[nH]c2scc(-c3cccs3)c2c1=O,119.7,42.6,9.0,-1.1,47.1
Cc1cc(/C=N/NC(=O)C(O)(c2ccccc2)c2ccccc2)c(C)n1-c1cccc(C(=O)O)c1,101.8,-4.7,2.6,6.8,4.9
O=C(NC(=S)N(CCc1ccccc1)CCc1ccccc1)c1ccco1,106.9,81.8*,-16.1,-17.5,-24.9
CCC(=O)Nc1ccc(Nc2nc(C)c([N+](=O)[O-])c(Nc3ccc(NC(=O)CC)cc3)n2)cc1,94.4,65.7*,-1.3,1.8,-2.8
Cc1cc(C)nc(NCCC(=O)O)n1,94.0,-4.2,23.8,-1.9,-6.8
CC(C)COC(=O)c1ccc2c(c1O)C(=O)c1ccccc1C2=O,107.3,89.6*,-54.5,10.5,-4.4
Nc1c(Cl)cc(C2=NCCn3c2c2ccc([N+](=O)[O-])cc2[n+]3[O-])cc1Cl,73.1,67.6*,-13.2,-5.3,39.5
COc1ccccc1C1C2=C(N=c3s/c(=C/c4cccc(OCC(=O)O)c4)c(=O)n31)c1ccccc1CC2 (stereo unspecified),96.8,.,.,.,.
CCc1ccc(C2c3[nH]c4ccccc4c3CCN2C(=O)c2ccc(=O)n(C)n2)cc1 (stereo unspecified),101.2,6.3,16.8,5.9,88.2*
COc1ccccc1C(c1c(N)n(C)c(=O)n(C)c1=O)C(C)[N+](=O)[O-] (stereo unspecified),91.2,4.1,5.5,0.0,5.9
CC(C)c1nc(N2CCCC2)c(C#N)c2c1CCCC2,98.2,93.1*,-12.7,-0.1,1.1
COc1cc(SC)ccc1C(=O)N1CCN(Cc2ccccc2)CC1,93.6,2.6,10.7,3.3,27.4
CC(C)C[C@H](NC(=O)c1[nH]cnc1C(=O)Nc1ccccc1)C(=O)OC(C)(C)C,107.0,62.6*,7.2,-3.6,21.5
Cc1cc(Br)cc(/C=N/NC(=O)c2ccc3c(c2)OCO3)c1O,106.5,84.0*,-1.1,3.9,46.7
COc1cccc(/C=C(/C(=O)OCC(=O)NC2CCCC(C)C2C)c2ccccc2)c1 (stereo unspecified),99.2,65.4*,-19.7,-12.9,-0.7
COc1ccc(C2c3cc(OC)c(OC)cc3CCN2C(=O)c2ccccc2Br)cc1OC (stereo unspecified),107.2,-4.2,-0.3,-2.3,11.2
O=C(Nc1nc2ccccc2n1CCN1CCOCC1)c1ccc(Cn2cc([N+](=O)[O-])cn2)o1,97.1,26.8,3.4,23.4,23.5
COc1ccc(NC(=S)Nc2ccc(C)c(S(=O)(=O)N3CCCCC3)c2)cc1,96.9,24.1,6.7,-9.6,0.4
CC(OC(=O)CCc1nc2ccccc2c(=O)[nH]1)C(=O)c1ccc(C(C)(C)C)cc1 (stereo unspecified),95.9,9.5,3.6,23.5,2.3
Cc1ccccc1NC(=O)c1ccc([N+](=O)[O-])o1,100.5,7.6,4.6,-11.0,19.3
CCn1cc(C(=O)NCCc2ccccc2)c(=O)c2cc(S(=O)(=O)N3CCCC3)ccc21,79.4,-3.4,3.4,3.4,3.5
C=CCNC(=S)NCCO,80.9,-5.2,-0.9,0.1,-1.2
CC(=O)NC(c1cc(Cl)c2cccnc2c1O)C(C)C (stereo unspecified),90.9,.,.,.,.
Cc1cc(Cl)ccc1NC(=O)CN(C)C1=NS(=O)(=O)c2ccccc21,76.8,.,.,.,.
